Screens: PubChem, National Center for Advancing Translational Sciences (NCATS)
Compounds with a hit are over-represented: about 8.3% of the library has one in this group of screens.
VP16 counter = VP16 counterscreen qHTS for inhibitors of ROR gamma transcriptional activity; Drosophila S2 Gal4-VP16 UAS-luciferase, luminescence, 20 h; Potency, µM (top dose mostly 53.6 µM), for the others: at the highest dose activity, negative = inhibition, hits mostly inhibitors; AID 2546, 2010; hit rate 3.5% among 310,000;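 note: Gal4-VP16 expression switched on by copper sulfate through the metallothionein promoter; potency is the fitted concentration of half-maximal effect; % is set by controls: 0 for no effect and ±100 for the full control effect; nearly all actives have a fitted effect of over 50% in size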
SW480 rereplic = A quantitative high throughput screen for small molecules that induce DNA re-replication in SW480 colon adenocarcinoma cells; SW480 DNA re-replication, Hoechst DNA content imaging, 48 h; Potency, µM (highest dose often 46.1 µM), for the others: top-dose re-replication activation, most hits filed as activators; hit rate 1.8% among 340,000; AID 624297, 2012; note: potency is the fitted concentration of half-maximal effect; % of control where 0% means no effect; nearly all actives have a fitted effect of over 55% in size
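Image-based DNA-content assay: after two days of treatment, nuclei were labelled with the DNA dye Hoechst and imaged, and hits were compounds raising the count of nuclei showing high fluorescence intensity.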
Giardia killer = Small Molecules that selectively kill Giardia lamblia: qHTS | activity change, % at 7.66 µM, hits read low | AID 540267, 2011 | Giardia lamblia trophozoite viability | hit rate 0.15% among 340,000; in the data active = activity change below about -80%; inconclusive = between about -30% and that limit;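 note: parasites exposed to compound for two days anaerobically before the ATP read; % is set by controls: 0 for no effect and ±100 for the full control effect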
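Luminescence from cellular ATP indicates surviving trophozoites (100 cells/well) following 48 hrs anaerobic compound treatment at 37 deg C; signal develops 15-30 min at room temperature.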
BCR signal inh = qHTS Assay to Find Inhibitors of Chronic Active B-Cell Receptor Signaling; ABC-DLBCL IkBa-CBG/CBR reporter, luminescence ratio, 4 h; Potency, µM (doses to about 46.1 µM), without a hit: top-dose activity change, negative = inhibition, usual class: inhibitors; hit rate 0.05% among 340,000; active = well fitted inhibition curve with a large enough effect in the signal ratio, with a control signal flat, not every such curve was filed as active; inconclusive = small, poorly fitted or top-dose-only effect, or effect the other way, or a change in a side signal; the % refers to the signal ratio;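 note: potency is the fitted concentration of half-maximal effect; plate controls were basal doxycycline-induced cells for no effect and cells given 10 µM MG132 for full effect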
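Concentration-response series (up to 46 uM) were applied to TMD8 dual-reporter cells for 4 h at 37C with doxycycline. Green/red ratio, after filter-overlap correction, defined %Activity; red signal alone was normalised to basal cells and zero luminescence.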
RORg inh = qHTS for inhibitors of ROR gamma transcriptional activity. Nuclear receptor ROR-gamma (Mus musculus), P51450. Drosophila S2 Gal4-RORgamma UAS-luciferase reporter, 20 h. Potency, µM (series often up to 53.6 µM), for inactives: top-dose activity change, negative = inhibition, actives largely listed as inhibitors. hit rate 5.4% among 310,000. AID 2551, 2010; note: potency is the fitted concentration of half-maximal effect; % is set by controls: 0 for no effect and ±100 for the full control effect; nearly all actives have a fitted effect of over 60% in size
Target sequence (P51450 whole entry, looked up, the tested form may be a part): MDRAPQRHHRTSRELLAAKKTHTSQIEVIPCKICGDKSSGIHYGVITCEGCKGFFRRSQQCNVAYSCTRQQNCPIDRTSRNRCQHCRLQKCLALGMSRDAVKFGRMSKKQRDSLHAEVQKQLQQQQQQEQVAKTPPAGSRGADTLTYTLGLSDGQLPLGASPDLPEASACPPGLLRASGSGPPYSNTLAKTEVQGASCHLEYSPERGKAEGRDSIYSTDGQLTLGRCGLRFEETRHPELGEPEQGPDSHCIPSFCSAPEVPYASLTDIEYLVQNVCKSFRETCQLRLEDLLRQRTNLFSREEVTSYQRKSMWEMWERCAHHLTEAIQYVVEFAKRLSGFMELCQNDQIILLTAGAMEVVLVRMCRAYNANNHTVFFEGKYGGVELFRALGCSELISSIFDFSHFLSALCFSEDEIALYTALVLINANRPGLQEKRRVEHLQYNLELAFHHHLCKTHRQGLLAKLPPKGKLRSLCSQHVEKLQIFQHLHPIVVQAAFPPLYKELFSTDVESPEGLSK
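Schneider cells (Drosophila), stable Gal4 DBD–ROR gamma + UAS-luc; 1 hr cmpd preincubation; Cu2+ induction 700 uM final; 20 hr ambient; luminescence.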
MCF10A rerep = A quantitative high throughput screen for small molecules that induce DNA re-replication in MCF 10a normal breast cells; MCF 10A DNA re-replication, Hoechst nuclear intensity, 48 h; hit rate 2.9% among 350,000; Potency, µM (highest dose often 46.1 µM), without a hit: at the highest dose activity, positive = re-replication, actives largely listed as activators; note: potency is the fitted concentration of half-maximal effect; % of control where 0% means no effect; nearly all actives have a fitted effect of over 50% in size
Starred values were filed as active, the others as inactive; ? = inconclusive; nt = no result given; [ ] = dose if it differs, or a comment. Unless noted, calls come from the whole dose curve; as a rule, active = well fitted curve in the direction sought with a large enough effect; inconclusive = small, poorly fitted or top-dose-only effect, or another doubt; inactive = no such curve, though single readings can be large; an effect the other way counts as inactive or inconclusive.

SMILES	VP16 counter	SW480 rereplic	Giardia killer	BCR signal inh	RORg inh	MCF10A rerep
CCn1nc(NC(=O)C(C)C)c2cc3ccc(C)cc3nc21	-14%	?	7	2%	-1%	?
COc1ccc(NS(=O)(=O)c2ccc(C(=O)N(C)Cc3ccc(C)o3)cc2)cc1	nt	-32%	-5	-2%	nt	11%
Cn1ncc(Br)c1C(=O)NC1CCCCC1	6%	9%	8	-5%	-5%	12%
NC(=O)NCCC[C@H](N)C(=O)O	-1%	nt	nt	nt	13%	nt
CCOC(=O)C(NC(=O)c1ccc(F)cc1)(Nc1sc2c(c1C(N)=O)CCC2)C(F)(F)F (centres undefined)	-4%	-4%	?	?	-11%	-2%
CN(CCCN1c2ccccc2CCc2ccccc21)CC(=O)c1ccc(Cl)cc1	-3%	?	nt	nt	8%	33µM*
Cc1nc2ccc(NC(=O)c3ccc4ccccc4n3)cc2s1	15%	-1%	7	7%	2%	-6%
COc1cc(C(=O)Nc2ccc(C(F)(F)F)cc2)ccc1OCC(=O)N1CCOCC1	nt	?	-3	?	nt	4%
COc1ccccc1NC(=O)Nc1ccc(S(=O)(=O)Nc2onc(C)c2C)cc1	nt	-2%	-6	0%	nt	1%
CCCC1=NN2C(=N)/C(=C\c3cc(C)n(Cc4ccccc4)c3C)C(=O)N=C2S1	2%	-4%	-25	10%	-7%	23µM*
Cc1ccc(N2CN(CCC3=CCCCC3)CNC2=S)cc1	6.3µM*	-12%	3	-20%	0.56µM*	2%
CC(=O)C1=C(C)NC(SCC(=O)c2ccc(Cl)cc2)=C(C#N)C1CC(C)C (centres undefined)	?	6%	-2	-13%	11µM*	?
CN1CCN(CC(O)COc2ccc(C34CC5CC(CC(C5)C3)C4)cc2)CC1 (centres undefined)	?	?	17	-6%	?	15µM*
O=C(CSCc1ccccc1Cl)NNC(=S)Nc1ccccc1	-7%	-1%	-3	-2%	16µM*	-3%
Cc1ccccc1-n1c2nc(=O)n(C)c(=O)c-2cc2ccccc21	4%	18µM*	2	6%	-3%	21µM*
Cc1ccc(N/C(N)=N/c2nc(CSc3nnc(C)s3)cc(=O)[nH]2)c(C)c1	?	?	37	?	23%	5.8µM*
CN(C(=O)COC(=O)c1ccc(=O)n(Cc2ccccc2)n1)c1ccccc1	2%	-98%	-25	0%	2%	3%
CCCCC(C(=O)NC1CCCC1)N(C(=O)c1snc(C(N)=O)c1N)c1ccc(C)cc1 (centres undefined)	-2%	12%	37	-3%	0%	?
Cc1cc(NC(=S)Nc2cccc3ccccc23)n[nH]1	5µM*	2%	-17	-2%	2.8µM*	5%
O=C(CCSCCC(=O)NN=Cc1ccccc1O)NN=Cc1ccccc1O	nt	-5%	-9	nt	nt	16µM*
C(=N\N1CCN(Cc2cccc3ccccc23)CC1)/c1cccnc1	-21%	0%	8	11%	6%	26µM*
COc1ccc(C(=O)NC(=S)NNC(=O)c2c(-c3ccccc3)noc2C)cc1OC	14µM*	16%	-18	?	4µM*	2%
COc1ccc([C@H]2/C=C\CN(C(=O)[C@H](Cc3ccccc3)NC(=O)OCC3c4ccccc4-c4ccccc43)CC(=O)N2Cc2ccc(F)cc2)cc1	nt	-1%	-19	nt	nt	-1%
Cc1ccc(-c2csc3nc(-c4ccncc4)[nH]c(=O)c23)cc1	-12%	5.2µM*	25	7%	12%	18µM*
COc1ccc(CCN(C)C(=O)COc2ccc(N(C)S(=O)(=O)c3ccc(C)cc3)cc2)cc1OC	nt	3%	-4	-15%	nt	0%
SMILES	VP16 counter	SW480 rereplic	Giardia killer	BCR signal inh	RORg inh	MCF10A rerep
NNC(=O)c1ccc(N2CCc3ccccc32)c([N+](=O)[O-])c1	-1%	-2%	-14	0%	?	?
O=C(c1ccc2c(c1)[nH]c(=S)n1c3ccccc3nc21)N1CCN(c2ncccn2)CC1	0%	-11%	-3	21%	4%	9.2µM*
Cc1cc(C)n(C(=O)Cn2nc([N+](=O)[O-])cc2C)n1	-5%	-4%	-15	4%	?	-4%
COc1cc(-c2cccc([C@H]3[C@@H]4C=CC[C@@H](C)[C@@H]4C(=O)N3Cc3ccccc3)c2)cc(OC)c1OC	1%	3%	-29	-3%	-2%	7.3µM*
COc1cc(/C=C(\C#N)c2nnc(N3CCOCC3)n2-c2ccccc2)ccc1O	-9%	6.5µM*	24	?	12%	1%
CCOc1ccc(NC(=O)C2=NN(c3ccccc3)C(=O)CC2)cc1S(=O)(=O)N1CCCCC1	nt	-3%	4	-6%	nt	0%
C=CCNC(=S)Nc1ccc(N(C)C)cc1	?	-12%	6	?	11µM*	-1%
Cc1c(Cl)cn2c(=O)cc(CN3CCN(c4ccccc4)CC3)nc2c1Cl	6%	1%	-2	-9%	2%	-1%
Cc1onc(-c2c(F)cccc2Cl)c1C(=O)NCc1ccc2c(c1)OCO2	1%	-3%	4	6%	2%	-4%
CC(C)Oc1ccc(C(CC(=O)O)c2ccc(F)cc2)cc1 (centres undefined)	-9%	-4%	33	0%	9%	-3%
O=C(NC(=S)N1CCN(c2ccc(O)cc2)CC1)c1cccs1	2.8µM*	?	-14	-6%	3.5µM*	?
O=[N+]([O-])c1cccc(-c2cc3ccccc3[nH]2)c1	?	?	-13	2%	6%	4%
CC(C)C[C@H](NC(=O)c1nc[nH]c1C(=O)N1CCN(C(=O)OC(C)(C)C)CC1)C(=O)OCc1ccccc1	?	12%	-8	12%	8.9µM*	?
NC(=O)c1cc(C(=O)Cc2ccc(Cl)cc2)c[nH]1	-8%	-5%	14	-8%	4%	1%
O=C(Nc1nc2ccccc2n1CCN1CCCC1)C1CCCCC1	10µM*	-1%	2	-1%	7.1µM*	17%
O=C(O)Cn1cc(C(=S)N2CCCCC2)c2ccccc21	-14%	-12%	14	-1%	5%	0.58µM*
COc1cccc(/C=N/Nc2cc(Cl)nc(C)n2)c1O	2.8µM*	0.29µM*	11	14%	0.5µM*	7.3µM*
CCCC(=O)NC(c1ccc(C(C)C)cc1)c1ccc2cccnc2c1O (centres undefined)	2.8µM*	1.3µM*	-7	?	2.2µM*	?
O=C(NNc1nc2cc3c(cc2s1)OCO3)c1ccccc1	?	2%	6	4%	5µM*	9%
O=C(N/N=C/c1c(Cl)[nH]c2ccccc12)c1ccc2c(c1)OCCO2	-5%	-133%	-28	?	-1%	-4%
CCCn1c(N2CCN(Cc3ccc(Cl)cc3)CC2)nc2ccccc21	?	-2%	-9	2%	11µM*	48%
